# Assay results taken from PubChem BioAssay (Tox21).
# Inconclusive results are not listed. Entries that show only a call come without a potency. Unmarked numbers belong to inactive results. Calls of active or inactive are those of the source. Unless noted, the call rests on the fitted dose curve; in most records, active means well fitted curve in the direction sought with a large enough effect in the repeat runs; inconclusive means weak or mixed curves; inactive means no such curve, though single readings can be large; an effect the other way counts as inactive or inconclusive.
# Columns and labels:
# [1] = qHTS assay to identify small molecule agonists of the peroxisome proliferator-activated receptor delta (PPARd) signaling pathway - cell viability counter screen (AID 743211); further: nearly all actives have a fitted effect of over 55% in size; further: potency means the concentration at half of the fitted maximal effect
# Summary of the method: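 Tox21 library compounds, delivered in DMSO, were incubated 17 h with PPARd-bla HEK293H cells; cytotoxicity was taken from CellTiter-Glo luminescence read 30 min after reagent addition.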
# [2] = qHTS assay to identify small molecule antagonists of the peroxisome proliferator-activated receptor delta (PPARd) signaling pathway - cell viability counter screen (AID 743213); further: nearly all actives have a fitted effect of over 50% in size; further: potency means the concentration at half of the fitted maximal effect
# Summary of the method: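 HEK293H cells with the PPARd UAS-bla reporter, co-treated 17 h at 37 C with compounds and L165041 (300 nM final), were lysed with CellTiter-Glo. Luminescence indicated viable cell content.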
# [3] = biological target: Peroxisome proliferator-activated receptor delta (Homo sapiens) (UniProt Q03181); assay: qHTS assay to identify small molecule antagonists of the peroxisome proliferator-activated receptor delta (PPARd) signaling pathway (AID 743215; active means well fitted inhibition curve with a large enough effect in the signal ratio in the repeat runs, not every such curve was filed as active; the % refers to the signal ratio;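 further: cells stimulated with agonist L165041 at 300 nM final during compound exposure; series mostly up to about 62 µM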)
# Sequence of Peroxisome proliferator-activated receptor delta (Homo sapiens) (Q03181 whole entry, looked up): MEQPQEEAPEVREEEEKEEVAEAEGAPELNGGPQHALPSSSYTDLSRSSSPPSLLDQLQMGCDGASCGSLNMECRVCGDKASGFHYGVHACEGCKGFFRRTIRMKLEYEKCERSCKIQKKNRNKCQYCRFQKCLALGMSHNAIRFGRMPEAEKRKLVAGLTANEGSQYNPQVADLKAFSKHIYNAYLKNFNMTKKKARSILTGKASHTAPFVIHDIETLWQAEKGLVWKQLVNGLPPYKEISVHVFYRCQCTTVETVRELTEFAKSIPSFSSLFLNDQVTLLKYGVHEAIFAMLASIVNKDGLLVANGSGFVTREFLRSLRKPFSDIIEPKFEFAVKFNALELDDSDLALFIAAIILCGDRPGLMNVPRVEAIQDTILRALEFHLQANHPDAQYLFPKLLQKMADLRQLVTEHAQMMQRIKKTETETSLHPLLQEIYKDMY
# Summary of the method: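 Antagonist-mode beta-lactamase reporter screen: HEK293H cells with UAS-bla under PPARd control, stimulated by 300 nM L165041 (final) alongside test compound for 17 h at 37 C, then FRET fluorescence after 2 h substrate incubation.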
# [4] = biological target: Bile acid receptor (Homo sapiens) (UniProt Q96RI1); assay: qHTS assay to identify small molecule antagonists of the farnesoid-X-receptor (FXR) signaling pathway (AID 743217; active means well fitted inhibition curve with a large enough effect in the signal ratio in the repeat runs, not every such curve was filed as active; the % refers to the signal ratio)
# Sequence of Bile acid receptor (Homo sapiens) (Q96RI1 whole entry, looked up): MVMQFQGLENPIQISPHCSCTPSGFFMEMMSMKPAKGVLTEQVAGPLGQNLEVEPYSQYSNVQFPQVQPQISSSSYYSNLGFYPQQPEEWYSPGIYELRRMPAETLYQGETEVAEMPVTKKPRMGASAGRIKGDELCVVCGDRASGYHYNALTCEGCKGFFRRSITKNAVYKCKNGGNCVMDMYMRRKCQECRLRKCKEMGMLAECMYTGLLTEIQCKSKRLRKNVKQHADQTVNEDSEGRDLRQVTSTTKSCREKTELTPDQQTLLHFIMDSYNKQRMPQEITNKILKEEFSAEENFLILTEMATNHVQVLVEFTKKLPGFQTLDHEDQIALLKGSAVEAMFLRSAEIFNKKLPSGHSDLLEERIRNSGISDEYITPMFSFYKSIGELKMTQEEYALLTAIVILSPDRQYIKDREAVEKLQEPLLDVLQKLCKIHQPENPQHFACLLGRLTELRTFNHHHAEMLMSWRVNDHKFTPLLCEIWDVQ
# Summary of the method: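 Beta-lactamase reporter under UAS control in HEK 293T cells; compound exposure 16 h at 37 °C in the presence of chenodeoxycholic acid (50 uM final); signal from B/G FRET substrate after 2 h at room temperature.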
# [5] = qHTS assay to identify small molecule agonists of the farnesoid-X-receptor (FXR) signaling pathway - cell viability counter screen (AID 743218); further: nearly all actives have a fitted effect of over 45% in size
# Summary of the method: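 In GeneBLAzer FXR-UAS-bla HEK 293T cells, compounds act for 16 h at 37 C. Cell viability is then scored in the reporter wells by CellTiter-Glo, 30 min at RT, luminescence.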
# [6] = biological target: Bile acid receptor (Homo sapiens) (UniProt Q96RI1); assay: qHTS assay to identify small molecule agonists of the farnesoid-X-receptor (FXR) signaling pathway (AID 743220; active means well fitted activation curve with a large enough effect in the signal ratio in the repeat runs, not every such curve was filed as active; the % refers to the signal ratio)
# Summary of the method: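 Beta-lactamase reporter under UAS control in GeneBLAzer FXR HEK 293T cells (5000/well) measured with LiveBLAzer FRET substrate after 2 h at room temperature. Compound exposure lasted 16 h at 37C.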
# [7] = qHTS assay to identify small molecule antagonists of the farnesoid-X-receptor (FXR) signaling pathway - cell viability counter screen (AID 743221; active means well fitted cell-killing curve with a large enough effect in the repeat runs, not every such curve was filed as active; further: nearly all actives have a fitted effect of over 50% in size; further: potency means the concentration at half of the fitted maximal effect)
# Summary of the method: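 Cytotoxicity is taken from ATP luminescence (CellTiter-Glo, 30 min, room temperature) in FXR-bla HEK 293T cells previously incubated 16 h at 37 C with compound and chenodeoxycholic acid at 50 uM final.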
# [8] = biological target: Vitamin D3 receptor (Homo sapiens) (UniProt P11473); assay: qHTS assay to identify small molecule agonists of the vitamin D receptor (VDR) signaling pathway (AID 743222; calls by dose curve)
# Sequence of Vitamin D3 receptor (Homo sapiens) (P11473 whole entry, looked up): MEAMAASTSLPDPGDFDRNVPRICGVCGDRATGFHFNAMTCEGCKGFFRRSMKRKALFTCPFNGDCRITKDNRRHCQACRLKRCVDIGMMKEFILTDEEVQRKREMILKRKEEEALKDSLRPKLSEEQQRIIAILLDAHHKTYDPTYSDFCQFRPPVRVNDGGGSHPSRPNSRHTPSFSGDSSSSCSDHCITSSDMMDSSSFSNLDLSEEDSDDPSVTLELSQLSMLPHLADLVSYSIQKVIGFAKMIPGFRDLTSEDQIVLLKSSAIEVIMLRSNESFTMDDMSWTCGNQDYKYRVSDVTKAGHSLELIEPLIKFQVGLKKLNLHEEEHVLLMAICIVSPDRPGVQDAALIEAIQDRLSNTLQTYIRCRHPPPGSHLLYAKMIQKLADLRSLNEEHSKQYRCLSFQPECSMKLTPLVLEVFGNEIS
# Summary of the method: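 Agonist activity measured in VDR-bla reporter cells. Exposure 16 h, 37C, 5% CO2; detection by B/G FRET substrate, 2 h RT.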
# [9] = biological target: Vitamin D3 receptor (Homo sapiens) (UniProt P11473); assay: qHTS assay to identify small molecule antagonists of the vitamin D receptor (VDR) signaling pathway (AID 743223; active means well fitted inhibition curve with a large enough effect in the signal ratio in the repeat runs, not every such curve was filed as active; the % refers to the signal ratio; further: potency means the concentration at half of the fitted maximal effect)
# Summary of the method: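 Quantitative HTS in VDR-bla reporter cells stimulated with 1alpha,25-dihydroxyvitamin D3, 3 nM final. Compound exposure 16 h, 37C, 5% CO2. Read-out: beta-lactamase FRET substrate fluorescence, 2 h RT.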
# [10] = qHTS assay to identify small molecule agonists of the vitamin D receptor (VDR) signaling pathway - cell viability counter screen (AID 743224); further: nearly all actives have a fitted effect of over 50% in size; further: potency means the concentration at half of the fitted maximal effect; on activity change, negative = cytotoxicity: series mostly up to about 63 µM
# Summary of the method: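 VDR-bla cell line, quantitative HTS format; 16 h compound incubation (37C, 5% CO2); ATP-based CellTiter-Glo luminescence measured in the reporter assay wells.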
# [11] = qHTS assay to identify small molecule antagonists of the vitamin D receptor (VDR) signaling pathway - cell viability counter screen (AID 743225); further: nearly all actives have a fitted effect of over 50% in size
# Summary of the method: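 Same-well multiplex: following 16 h treatment of HEK 293T cells carrying a UAS-driven beta-lactamase reporter with compound and agonist (3 nM final), and a 2 h FRET substrate step, CellTiter-Glo was added and luminescence read after 30 min.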
# [12] = qHTS assay to identify small molecule agonists of the NFkB signaling pathway - cell viability counter screen (AID 1159515; calls by dose curve; further: nearly all actives have a fitted effect of over 55% in size; further: potency means the concentration at half of the fitted maximal effect; on activity, negative = cytotoxic: series mostly up to about 61 µM)
# Summary of the method: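 Viability in NFkB-bla ME-180 cells was measured by CellTiter-Glo luminescence, 30 min room temperature, in wells already treated 5 hr with compounds and read for reporter FRET.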
# [13] = qHTS assay to identify small molecule agonists of the endoplasmic reticulum stress response signaling pathway (AID 1159516; active means well fitted activation curve with a large enough effect in the signal ratio in the repeat runs, not every such curve was filed as active; the % refers to the signal ratio)
# Summary of the method: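 ER stress element reporter (bla) in HeLa. 1,500 cells/well, overnight attachment; 5 hr compound; 2 hr RT substrate; dual-emission fluorescence.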
# [14] = biological target: Nuclear receptor ROR-gamma (Homo sapiens) (UniProt P51449); assay: qHTS assay to identify small molecule antagonists of the retinoid-related orphan receptor gamma (ROR-gamma) signaling pathway (AID 1159521; further: nearly all actives have a fitted effect of over 50% in size; further: potency means the concentration at half of the fitted maximal effect)
# Summary of the method: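 Inducible-expression reporter assay: doxycycline (1 uM final) switched on RORγ in CHO cells bearing a ROR response element-luciferase construct, with test compounds present from 2 h beforehand. Decreased luminescence after 16 h defined antagonist activity.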
# [15] = qHTS assay to identify small molecule agonists of the AP-1 signaling pathway - cell viability counter screen (AID 1159525; calls by dose curve; further: nearly all actives have a fitted effect of over 55% in size)
# Summary of the method: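 ME-180 AP-1-bla, 2500 cells/well, Opti-MEM + 0.5% dialyzed FBS; overnight 37 °C; cpd 15-pt titration, 5 h 37 °C; CellTiter-Glo 30 min RT; luminescence read; normalised to TOAB and DMSO controls.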
# [16] = biological target: Retinoic acid receptor RXR-alpha (Homo sapiens) (UniProt P19793); assay: qHTS assay to identify small molecule agonists of the RXR signaling pathway (AID 1159527; calls by dose curve; further: nearly all actives have a fitted effect of over 35% in size)
# Sequence of Retinoic acid receptor RXR-alpha (Homo sapiens) (P19793 whole entry, looked up): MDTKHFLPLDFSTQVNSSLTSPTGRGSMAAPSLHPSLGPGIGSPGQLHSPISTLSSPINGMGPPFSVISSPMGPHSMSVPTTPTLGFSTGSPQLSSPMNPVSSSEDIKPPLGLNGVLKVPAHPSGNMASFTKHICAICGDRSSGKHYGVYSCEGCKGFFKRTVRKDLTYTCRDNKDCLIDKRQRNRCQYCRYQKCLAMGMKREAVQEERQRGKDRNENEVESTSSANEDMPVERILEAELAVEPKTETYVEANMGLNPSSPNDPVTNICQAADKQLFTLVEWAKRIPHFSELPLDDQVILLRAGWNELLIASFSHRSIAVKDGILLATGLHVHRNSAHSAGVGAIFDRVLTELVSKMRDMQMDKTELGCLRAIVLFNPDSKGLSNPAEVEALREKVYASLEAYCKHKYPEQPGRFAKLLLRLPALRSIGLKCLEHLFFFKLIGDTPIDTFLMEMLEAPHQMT
# Summary of the method: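 Compounds in DMSO were added to RXR-alpha-UAS-bla HEK 293T cells kept in 2% charcoal-stripped serum, and incubated 16 hr at 37 C with 5% CO2. Reporter signal came from a 2 hr B/G FRET substrate step.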
# [17] = qHTS assay to identify small molecule antagonists of the retinoid-related orphan receptor gamma (ROR-gamma) signaling pathway - cell viability counter screen (AID 1159520); further: nearly all actives have a fitted effect of over 50% in size
# Summary of the method: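 Tet-on ROR gamma CHO cells (1,000/well) were plated 4 hr, given compounds in DMSO for 2 hr at 37 C, then induced with 1 uM final doxycycline for 16 hr. Viability was read as ATP by CellTiter-Glo luminescence after 30 min.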
# [18] = biological target: Peroxisome proliferator-activated receptor delta (Homo sapiens) (UniProt Q03181); assay: qHTS assay to identify small molecule agonists of the peroxisome proliferator-activated receptor delta (PPARd) signaling pathway (AID 743212; calls by dose curve)
# Summary of the method: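 A PPARd-bla HEK293H line with beta-lactamase under an Upstream Activator Sequence is treated with compounds at 37 C. Substrate loading for 2 h at room temperature precedes the fluorescence measurement.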
# [19] = qHTS assay to identify small molecule agonists of the AP-1 signaling pathway (AID 1159526; calls by dose curve)
compound,measurement,setting,value
C[Si](Cl)(c1ccccc1)c1ccccc1,Potency,[1],inactive
same,Potency,[2],inactive
same,Potency,[3],inactive
same,Potency,[4],inactive
same,Potency,[5],inactive
same,Potency,[6],inactive
same,Potency,[7],inactive
same,Potency,[8],inactive
same,Potency,[9],inactive
same,Potency,[10],inactive
same,Potency,[11],inactive
same,Potency,[12],inactive
same,Potency,[13],inactive
same,Potency,[14],inactive
same,Potency,[15],inactive
same,Potency,[16],inactive
CN1CCC[C@@H]1CCO[C@](C)(c1ccccc1)c1ccc(Cl)cc1,Potency,[1],29.8 µM (active)
same,Potency,[2],26.6 µM (active)
same,Potency,[7],29.8 µM (active)
same,Potency,[12],21.3 µM (active)
same,Potency,[13],inactive
same,Potency,[17],inactive
same,Potency,[15],inactive
C#C[C@]1(OC(C)=O)CC[C@H]2[C@@H]3CCC4=C/C(=N/O)CC[C@@H]4[C@H]3CC[C@@]21CC,Potency,[18],inactive
same,Potency,[2],inactive
same,Potency,[3],inactive
same,Potency,[6],inactive
same,Potency,[10],inactive
same,Potency,[11],inactive
same,Potency,[12],inactive
same,Potency,[13],inactive
same,Potency,[17],inactive
O=C(Nc1ccc2c(O)c(N=Nc3ccc(N=Nc4ccc(S(=O)(=O)O)cc4)cc3)c(S(=O)(=O)O)cc2c1)c1ccccc1,Potency,[1],inactive
same,Potency,[5],inactive
same,Potency,[7],inactive
same,Potency,[8],inactive
same,Potency,[9],inactive
same,Potency,[10],inactive
same,Potency,[11],inactive
same,Potency,[12],inactive
same,Potency,[13],inactive
same,Potency,[15],inactive
same,Potency,[16],inactive
CN1CCCCC1CCN1c2ccccc2Sc2ccc(S(C)=O)cc21 (stereo unspecified),Potency,[18],inactive
same,Potency,[3],inactive
same,Potency,[5],inactive
same,Potency,[7],inactive
same,Potency,[10],inactive
same,Potency,[11],inactive
same,Potency,[12],inactive
same,Potency,[13],inactive
same,Potency,[14],29.8 µM (active)
same,Potency,[15],inactive
same,Potency,[16],inactive
CCC(C)[O-].CCC(C)[O-].CCOC(=O)/C=C(/C)[O-].[Al+3],Potency,[1],inactive
same,Potency,[2],inactive
same,Potency,[5],inactive
same,Potency,[7],inactive
same,Potency,[10],inactive
same,Potency,[11],inactive
same,Potency,[12],inactive
same,Potency,[13],inactive
same,Potency,[17],inactive
same,Potency,[15],inactive
same,Potency,[19],inactive
Oc1c(I)cc(Cl)c2cccnc12,Potency,[5],inactive
same,Potency,[7],inactive
same,Potency,[8],inactive
same,Potency,[9],8.69 µM (active)
same,Potency,[10],5.49 µM (active)
same,Potency,[11],inactive
same,Potency,[12],inactive
same,Potency,[13],inactive
same,Potency,[14],54.4 µM (active)
CC[N+](CC)(CC)CCOc1ccc(/C=C/c2ccccc2)cc1,Potency,[1],inactive
same,Potency,[5],inactive
same,Potency,[7],inactive
same,Potency,[10],inactive
same,Potency,[11],inactive
same,Potency,[12],inactive
same,Potency,[13],inactive
same,Potency,[17],inactive
same,Potency,[19],inactive
O=C(O)CN(CCN(CC(=O)O)CC(=O)O)CC(=O)O,"activity change, negative = cytotoxicity",[1],0.566% [at 2.7 µM]
same,"viability change, negative = cytotoxic",[2],5.49% [at 2.83 µM]
same,"viability change, negative = cytotoxic",[5],-17.2% [at 2.7 µM]
same,"activity change, negative = cytotoxicity",[7],-12.7% [at 2.69 µM]
same,"activity change, negative = cytotoxicity",[10],-2.08% [at 2.7 µM]
same,"viability change, negative = cytotoxic",[11],4.84% [at 3.11 µM]
same,"activity, negative = cytotoxic",[12],-2.83% [at 3.12 µM]
same,activation,[13],-1.14% [at 3.11 µM]
same,"activity, negative = cytotoxicity",[17],-1.43% [at 3.27 µM]
same,"viability change, negative = cytotoxic",[15],-2.04% [at 2.72 µM]
same,activation,[16],-6.85% [at 2.71 µM]
C#C[C@]1(O)CC[C@H]2[C@@H]3[C@H](C)CC4=C(CCC(=O)C4)[C@H]3CC[C@@]21C,Potency,[5],inactive
same,Potency,[7],inactive
same,Potency,[8],inactive
same,Potency,[9],inactive
same,Potency,[10],inactive
same,Potency,[11],inactive
same,Potency,[12],inactive
same,Potency,[13],inactive
same,Potency,[17],inactive
same,Potency,[15],inactive
same,Potency,[19],inactive
CC1(C)CCC[C@]2(C)[C@H]3CC(=O)O[C@]3(C)CC[C@@H]12,Potency,[1],inactive
same,Potency,[18],inactive
same,Potency,[2],inactive
same,Potency,[3],inactive
same,Potency,[5],inactive
same,Potency,[7],inactive
same,Potency,[10],inactive
same,Potency,[11],inactive
same,Potency,[12],inactive
same,Potency,[13],inactive
same,Potency,[14],inactive
